Assay results as given in the supplement of paper PMC7156485.
“And” between values parts separate entries of the source, which are not always exact repeats. Identical values can stand only once. ± gives the standard deviation of the averaged measurements.

Assays:
Details in all cases: concentration: 10 µM; 24 h
[1] = system: HCC1569; experiment: cell number relative to DMSO (% of DMSO); higher = more cells (less growth inhibition / toxicity)
How it was run: (§1)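 HCC1569 and TDF cells were seeded at 800 per well in 384-well plates in RPMI with 10% FBS and treated with compounds at 10 µM for 24 h at 37 °C, in triplicate. After fixation in 3.7% formaldehyde, cells were stained with a rabbit anti-H1.0 antibody, an AlexaFluor 647 secondary and DAPI, and six fields per well were imaged at ×10. H1.0 nuclear intensity or cell number is given as percent of the plate control, using the median of replicates, with HCC1569 values smoothed for positional effects.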

[2] = system: TDF; experiment: as above
How it was run: as §1

[3] = system: TDF; experiment: H1.0 immunofluorescence intensity relative to DMSO (% of DMSO); higher = stronger H1.0 induction, active = 120 or more
How it was run: as §1

[4] = system: HCC1569; experiment: H1.0 immunofluorescence intensity relative to DMSO (% of DMSO); higher = stronger H1.0 induction, active = 140 or more
How it was run: as §1
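For H1.0 immunofluorescence intensity relative to DMSO in this document: TDF is a line of transformed human dermal fibroblasts of mesenchymal origin.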
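For cell number relative to DMSO in this document: TDF denotes transformed human dermal fibroblasts of mesenchymal origin.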

Row | Compound | cell number [1] | cell number [2] | H1.0 immunofluorescence intensity [3] | H1.0 immunofluorescence intensity [4]
1 | Cc1[nH]c2ccc(O)cc2c1CCN.O=C(O)C=CC(=O)O [2-Methyl-5-hydroxytryptamine maleate] | 106 | 98.7 | 98.3 (inactive) | 85.2 (inactive)
2 | C[N+](C)(C)CC#CCN1CCCC1=O.[I-] [Oxotremorine methiodide] | 106 | 97 | 100 (inactive) | 98.8 (inactive)
3 | C=CCN1CCC23c4c5ccc(O)c4OC2C(=NNC(=O)c2ccccc2)CCC3(O)C1C5 (stereo not given) [Naloxone benzoylhydrazone] | 99.7 | 118 | 101 (inactive) | 93.3 (inactive)
4 | NC(Cc1ccc(N(CCCl)CCCl)cc1)C(=O)O (stereo not given) [Melphalan] | 86.3 ± 3.1 | 69.2 ± 5.8 | 104 (inactive) | 96.1 (inactive)
5 | COc1ccc2[nH]c3c(c2c1)CCNC3 [6-Methoxy-1,2,3,4-tetrahydro-9H-pyrido[3,4b] indole] | 106 | 100 | 108 (inactive) | 108 (inactive)
6 | CN(C)C1C(=O)C(C(N)=O)=C(O)C2(O)C(=O)C3=C(O)c4c(O)cccc4C(C)(O)C3CC12 (stereo not given) [Tetracycline] | 104 | 109 | 101 (inactive) | 95.2 (inactive)
7 | C=CCN1CCC23c4c5ccc(O)c4OC2C(=NN=C2CCC4(O)C6Cc7ccc(O)c8c7C4(CCN6CC=C)C2O8)CCC3(O)C1C5 (stereo not given) [Naloxonazine] | 99.6 | 89 | 105 (inactive) | 117 (inactive)
8 | CC(C)(C)NCC(O)c1cc(Cl)c(N)c(Cl)c1 (stereo not given) [Clenbuterol] | 99.5 | 103 | 95.2 (inactive) | 118 (inactive)
9 | CNC(=O)Oc1ccc2c(c1)C1(C)CCN(C)C1N2C (stereo not given) [Physostigmine] | 104 | 104 | 102 (inactive) | 94.1 (inactive)
10 | COc1ccc2c(c1)C(=Cc1cnc[nH]1)C(=O)N2 | 72.4 | 49.2 | 98.1 (inactive) | 107 (inactive)
11 | CN1CCC(c2c[nH]c3ccc(O)cc23)CC1.O=C(O)C=CC(=O)O | 101 | 101 | 93.8 (inactive) | 82.3 (inactive)
12 | O=C(O)C=CC(=O)O.O=C(O)C=CC(=O)O.c1ccc2nc(N3CCNCC3)ccc2c1 [Quipazine dimaleate] | 97.5 | 103 | 90 (inactive) | 112 (inactive)
13 | CC(O)(CS(=O)(=O)c1ccc(F)cc1)C(=O)Nc1ccc(C#N)c(C(F)(F)F)c1 (stereo not given) [Bicalutamide] | 99.1 | 104 | 94.6 (inactive) | 98.8 (inactive)
14 | CNc1ccc2oc(CC3OC4(CCC3C)OC(C(C)C(=O)c3ccc[nH]3)C(C)CC4C)nc2c1C(=O)O (stereo not given) | 70.4 | 49.7 | 151 (active) | 124 (inactive)
15 | COc1cc(=O)oc(C=CC=CC=CC(C)=CC2(C)OC(C)C(C)(O)C2O)c1C (stereo not given) [Citreoviridin] | 36.3 | 38.6 | 123 (active) | 77.4 (inactive)
16 | Br.CN1C2CC(OC(=O)C(CO)c3ccccc3)CC1C(O)C2 (stereo not given) [Anisodamine] | 104 | 102 | 101 (inactive) | 94.6 (inactive)
17 | O=C1NC(=O)c2c1c1c3ccccc3n3c1c1c2c2ccccc2n1C1CCC3O1 | 77.9 and 77.4 | 74.9 and 76.9 | 105 (inactive) and 100 (inactive) | 126 (inactive) and 107 (inactive)
18 | CC1(CO)C(O)CCC2(C)C1CCC1CC3CC12CCC3(O)CO (stereo not given) [Aphidicolin] | 79.6 | 55.2 | 108 (inactive) | 95.2 (inactive)
19 | NC(Cn1cc(I)c(=O)[nH]c1=O)C(=O)O (stereo not given) [S-5-Iodowillardiine] | 107 | 107 | 91.2 (inactive) | 111 (inactive)
20 | C[N+]1(C)C2CCC1CC(OC(=O)C(CO)c1ccccc1)C2.O=[N+]([O-])[O-] (stereo not given) [Atropine methyl nitrate] | 101 | 113 | 94.9 (inactive) | 89.7 (inactive)
21 | CC(=O)OC1C2C(OC(=O)Cc3ccccc3)C(C)CC2(OC(C)=O)C(=O)C(C)=CC2C(CCC13CO3)C2(C)C (stereo not given) [Euphorbiasteroid] | 102 | 106 | 105 (inactive) | 91.5 (inactive)
22 | C[N+](C)(C)CCOC(=O)CBr.[Br-] [Bromoacetylcholine bromide] | 98.5 | 122 | 87.8 (inactive) | 85.7 (inactive)
23 | Cl.O=C1CC2OCC=C3CN4CCC56c7ccccc7N1C5C2C3CC46 (stereo not given) | 103 ± 5.8 | 102 ± 1.1 | 94.3 (inactive) | 94.2 (inactive)
24 | CCCCCCCCCCCCCC(=O)OC1C(C)C2(O)C(C=C(CO)CC3(O)C(=O)C(C)=CC32)C2C(C)(C)C12OC(C)=O (stereo not drawn) [4alpha-Phorbol-12-myristate-13-acetate] | 98.4 | 111 | 95.6 (inactive) | 108 (inactive)
25 | COc1ccccc1N1CCNCC1.Cl [1-(2-Methoxyphenyl)piperazine hydrochloride] | 105 | 113 | 96.4 (inactive) | 98.8 (inactive)

Row | Compound | cell number [1] | cell number [2] | H1.0 immunofluorescence intensity [3] | H1.0 immunofluorescence intensity [4]
26 | Cc1[nH]c2ccc(Cl)cc2c1C1=CCNCC1.Cl | 99.8 | 93.5 | 107 (inactive) | 120 (inactive)
27 | Clc1ccc(C2CC3CCC2N3)cn1 (racemic) | 102 | 96.3 | 90.6 (inactive) | 81.4 (inactive)
28 | CC(C)N(CCC(C(N)=O)(c1ccccc1)c1ccccn1)C(C)C (stereo not given) [Disopyramide] | 99.8 | 106 | 103 (inactive) | 98.5 (inactive)
29 | NC(Cn1ccc(=O)[nH]c1=O)C(=O)O (stereo not drawn) [S(-)-Willardiine] | 104 | 118 | 97.7 (inactive) | 97.6 (inactive)
30 | O=[N+]([O-])c1cc(O)c(O)c([N+](=O)[O-])c1 [3,5-Dinitrocatechol] | 98.6 | 107 | 99.9 (inactive) | 97.9 (inactive)
31 | O=P1(N(CCCl)CCCl)NCCCO1 (stereo not given) [Cyclophosphamide] | 107 | 95.5 | 101 (inactive) | 101 (inactive)
32 | C[N+]1(C)CCc2cc3c(cc2C1C1OC(=O)c2c1ccc1c2OCO1)OCO3.[Br-] (single isomer, unassigned; (-)) [(-)-Bicuculline methbromide, 1(S), 9(R)] | 101 | 104 | 94.2 (inactive) | 96.4 (inactive)
33 | NC(=O)c1cc(N2CC2)c([N+](=O)[O-])cc1[N+](=O)[O-] | 96.1 | 94 | 89.4 (inactive) | 91.7 (inactive)
34 | CCn1cc(C(=O)O)c(=O)c2cc3c(cc21)OCO3 [Oxolinic acid] | 100 | 109 | 104 (inactive) | 101 (inactive)
35 | NC1(C(=O)O)CCC(C(=O)O)C1 (mixture of isomers) | 104 | 106 | 96.5 (inactive) | 95.1 (inactive)
36 | CN1CC(C(=O)NC2(C)OC3(O)C4CCCN4C(=O)C(Cc4ccccc4)N3C2=O)C=C2c3cccc4[nH]cc(c34)CC21 (stereo not given) [Ergotamine] | 97.8 | 108 | 95.3 (inactive) | 106 (inactive)
37 | O=C([O-])Cc1ccccc1.[Na+] [Sodium Phenylacetate] | 96.8 | 103 | 96.8 (inactive) | 100 (inactive)
38 | CN(c1nc2ccccc2s1)C1CCN(CC(O)COc2ccc(F)c(F)c2)CC1.Cl.Cl (stereo not given) | 84.8 | 88.9 | 99 (inactive) | 141 (active)
39 | NC(CP(=O)(O)O)C(=O)O (racemic) | 105 | 104 | 82.6 (inactive) | 91.4 (inactive)
40 | CCCN(CCC)C(=O)Cc1c(-c2ccc(Cl)cc2)nc2ccc(Cl)cn12 | 87.6 | 93.7 | 100 (inactive) | 115 (inactive)
41 | Cl.c1ccc2c(c1)OCC(C1=NCCN1)O2 (stereo not given) [Idazoxan hydrochloride] | 102 | 98.8 | 99.6 (inactive) | 99 (inactive)
42 | COc1cc2c(c(OC)c1OC)-c1ccc(SC)c(=O)cc1C(NC(C)=O)CC2 (stereo not given) [Thiocolchicine] | 59.6 | 10.7 | 187 (active) | 155 (active)
43 | Br.NC1CCc2cc(O)c(O)cc2C1 (stereo not given) [6,7-ADTN hydrobromide] | 104 | 103 | 93.1 (inactive) | 92.4 (inactive)
44 | C[N+](C)(C)CCCCCCCCCC[N+](C)(C)C [Decamethonium] | 105 | 118 | 91 (inactive) | 102 (inactive)
45 | Cl.O=C(O)Cc1cnc[nH]1 [Imidazole-4-acetic acid hydrochloride] | 105 | 107 | 93 (inactive) | 93.3 (inactive)
46 | CC1CCC2C(C)C3C(CC4C5CC=C6CC(OC7OC(CO)C(O)C(OC8OC(CO)C(O)C(O)C8O)C7OC7OC(C)C(O)C(O)C7O)CCC6(C)C5CCC43C)N2C1 (racemic) | 103 | 101 | 97.4 (inactive) | 86 (inactive)
47 | N#CC(OC1OC(COC2OC(CO)C(O)C(O)C2O)C(O)C(O)C1O)c1ccccc1 (stereo not given) [Amygdalin] | 103 | 91.7 | 100 (inactive) | 90.7 (inactive)
48 | CN(C)Cc1c[nH]c2ccccc12 [Gramine] | 96.9 | 99.3 | 94.1 (inactive) | 83 (inactive)
49 | COc1ccc2c(c1)[nH]c1c(C)nccc12 [Harmine] | 87.2 ± 2.5 | 94.9 ± 3.2 | 99.7 (inactive) | 106 (inactive)
50 | CC1C(=O)OC2CCN3CC=C(COC(=O)C(C)(O)C1(C)O)C23 (stereo not given) [Monocrotaline] | 102 | 109 | 85.6 (inactive) | 90.2 (inactive)
